The text below walks through data of PubChem BioAssay (NCATS).

A short description of experiment [1]: Primary qHTS for small molecule stabilizers of the endoplasmic reticulum resident proteome: Secreted ER Calcium Modulated Protein (SERCaMP) assay (AID 1508630). Further: potency means the concentration at half of the fitted maximal effect. In outline: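 GLuc-SERCaMP-expressing SH-SY5Y cells, pretreated 16 h with compound, are challenged with thapsigargin to empty ER calcium stores; after 4 h, coelenterazine is added directly to the medium and luminescence is imaged.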
(Quantitative high-throughput screening tests each substance at several concentrations.)

Experiment [2] is described as follows: A High-Content qHTS Against Drug Library for the Identification of Small Molecules that Inhibit DYT1 Early Onset Primary Dystonia-Associated Cell Pathology (AID 1645839; calls by dose curve; further: series mostly up to about 46 µM). In outline: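 Readout: %pathology, the punctate EGFP-TorsinA distribution from imaging, as the primary channel and cell count as the toxicity counterscreen. HEK293 Flp-In cells expressing delE TorsinA were induced with tetracycline and treated with compound for 48 h.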

Experiment [3] deals with Cytochrome P450 2D6 (Homo sapiens) (UniProt P10635). Nature of the experiment: Cytochrome P450 family 2 subfamily D member 6 (CYP2D6) small molecule antagonists: luciferase biochemical (cell-free) qHTS assay (AID 1645840; active means well fitted curve in the direction sought with a large enough effect in the repeat runs; an effect the other way counts as inactive or inconclusive; further: nearly all actives have a fitted effect of over 55% in size; further: potency means the concentration at half of the fitted maximal effect). In a few lines: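 P450-Glo luminescent screen: recombinant CYP2D6 enzyme–proluciferin substrate mix preincubated with compound 10 min at room temperature, then NADPH regeneration added for 1 h at room temperature. Detection reagent added for 20 min; luciferin light read as relative luminescence units.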
Sequence of Cytochrome P450 2D6 (Homo sapiens) (P10635 whole entry, looked up): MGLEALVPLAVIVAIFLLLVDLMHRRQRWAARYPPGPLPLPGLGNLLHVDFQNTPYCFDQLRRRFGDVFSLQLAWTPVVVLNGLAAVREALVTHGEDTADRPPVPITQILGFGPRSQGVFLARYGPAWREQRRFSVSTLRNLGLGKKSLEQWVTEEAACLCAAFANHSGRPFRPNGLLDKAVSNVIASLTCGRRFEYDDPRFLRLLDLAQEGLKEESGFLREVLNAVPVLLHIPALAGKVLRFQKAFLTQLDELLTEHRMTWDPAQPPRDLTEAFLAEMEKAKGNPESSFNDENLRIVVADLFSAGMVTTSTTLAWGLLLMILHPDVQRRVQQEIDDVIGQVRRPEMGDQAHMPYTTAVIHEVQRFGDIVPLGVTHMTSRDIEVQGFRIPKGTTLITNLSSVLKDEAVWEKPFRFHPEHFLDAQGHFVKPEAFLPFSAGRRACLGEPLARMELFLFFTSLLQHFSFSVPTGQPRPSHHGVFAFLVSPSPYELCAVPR

The target of experiment [4] is Cytochrome P450 2C9 (Homo sapiens) (UniProt P11712). In words: Cytochrome P450 family 2 subfamily C member 9 (CYP2C9) small molecule antagonists: luciferase biochemical (cell-free) qHTS assay (AID 1645842; active means well fitted curve in the direction sought with a large enough effect in the repeat runs; an effect the other way counts as inactive or inconclusive; further: nearly all actives have a fitted effect of over 55% in size; further: potency means the concentration at half of the fitted maximal effect). In outline: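 Luminescence, after 20 min with luciferin detection reagent, reflected CYP2C9 turnover during a 1 h NADPH-driven reaction at 37C. Enzyme-substrate mix contained 0.4% bovine serum albumin and was preincubated with compound 10 min at room temperature.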
Sequence of Cytochrome P450 2C9 (Homo sapiens) (P11712 whole entry, looked up): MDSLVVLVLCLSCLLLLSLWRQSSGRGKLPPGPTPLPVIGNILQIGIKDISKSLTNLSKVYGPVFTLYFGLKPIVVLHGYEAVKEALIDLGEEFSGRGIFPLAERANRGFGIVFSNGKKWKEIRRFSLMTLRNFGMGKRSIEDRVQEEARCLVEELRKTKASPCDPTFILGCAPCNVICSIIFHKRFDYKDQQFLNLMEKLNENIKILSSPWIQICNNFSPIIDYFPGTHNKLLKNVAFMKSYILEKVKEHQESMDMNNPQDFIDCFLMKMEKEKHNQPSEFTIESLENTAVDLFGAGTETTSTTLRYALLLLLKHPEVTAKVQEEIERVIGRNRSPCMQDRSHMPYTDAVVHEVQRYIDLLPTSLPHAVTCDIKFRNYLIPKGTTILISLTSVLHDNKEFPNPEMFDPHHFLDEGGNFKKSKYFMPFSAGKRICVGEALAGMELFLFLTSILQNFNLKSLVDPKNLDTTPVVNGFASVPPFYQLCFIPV

Experiment [5] in a line: Primary qHTS for inhibitors of nuclear receptor binding SET domain protein 2 (NSD2) in an isogenic RCH-ACV NSD2 p.E1099K mutant (9B) (AID 1645876). Further: nearly all actives have a fitted effect of over 70% in size. Further: potency means the concentration at half of the fitted maximal effect.
The nature of experiment [6]: Primary qHTS for inhibitors of nuclear receptor binding SET domain protein 2 (NSD2) in an RCH-ACV wild type WT cells (2C) (AID 1645877). Further: nearly all actives have a fitted effect of over 70% in size. Further: potency means the concentration at half of the fitted maximal effect.
The target of experiment [7] is Cytochrome P450 3A4 (Homo sapiens) (UniProt P08684). Nature of the experiment: Cytochrome P450 family 3 subfamily A member 4 (CYP3A4) small molecule antagonists: luciferase qHTS assay (AID 1645841; active means well fitted curve in the direction sought with a large enough effect in the repeat runs; an effect the other way counts as inactive or inconclusive; further: nearly all actives have a fitted effect of over 45% in size). How it is done:
National Center for Advancing Translational Sciences [NCATS]
Cytochrome P450 (CYP) enzymes are membrane-bound hemeproteins that play a key role in metabolism of drugs and xenobiotics. Assaying the effect of chemicals on CYP isozymes is useful to minimize the adverse drug reactions and toxicities in drug development process. Chemical compounds were tested for their effect on CYP enzyme activities by using P450-Glo (TM) screening systems (Promega Corporation, Madison, WI). These systems provide a luminescent method containing proluciferin substrates and are converted to luciferin products by CYP isozymes. The luciferin products formed are detected with a luciferin detection reagent, and the amount of light produced is proportional to CYP activity. P450-Glo (TM) CYP3A4 screening system (Catalog. No. V9910) was used to detect the compounds that interfere in CYP3A4 activity. […]
Two ul of enzyme-substrate mix was dispensed into medium binding white/solid 1536-well plates (Greiner Bio-One North America Inc., Monroe, NC) using a Flying Reagent Dispenser (FRD, Aurora Discovery, San Diego, CA). […] The reaction was stopped by adding 4 ul of detection reagent using an FRD and after 20 min incubation at room temperature, the luminescence signal was measured using a ViewLux plate reader (Perkin Elmer, Shelton, CT). Data were expressed as relative luminescence units.

Where “and” joins values, the source holds several entries; their conditions need not be identical. Identical values can stand only once. Records with an inconclusive call do not appear. A number with no mark means an inactive call. Calls of active or inactive are those of the source. Unless noted, the call rests on the fitted dose curve; in most records, active means well fitted curve in the direction sought with a large enough effect; inconclusive means small, poorly fitted or top-dose-only effect, or another doubt; inactive means no such curve, though single readings can be large; an effect the other way counts as inactive or inconclusive.

Sequence of Cytochrome P450 3A4 (Homo sapiens) (P08684 whole entry, looked up): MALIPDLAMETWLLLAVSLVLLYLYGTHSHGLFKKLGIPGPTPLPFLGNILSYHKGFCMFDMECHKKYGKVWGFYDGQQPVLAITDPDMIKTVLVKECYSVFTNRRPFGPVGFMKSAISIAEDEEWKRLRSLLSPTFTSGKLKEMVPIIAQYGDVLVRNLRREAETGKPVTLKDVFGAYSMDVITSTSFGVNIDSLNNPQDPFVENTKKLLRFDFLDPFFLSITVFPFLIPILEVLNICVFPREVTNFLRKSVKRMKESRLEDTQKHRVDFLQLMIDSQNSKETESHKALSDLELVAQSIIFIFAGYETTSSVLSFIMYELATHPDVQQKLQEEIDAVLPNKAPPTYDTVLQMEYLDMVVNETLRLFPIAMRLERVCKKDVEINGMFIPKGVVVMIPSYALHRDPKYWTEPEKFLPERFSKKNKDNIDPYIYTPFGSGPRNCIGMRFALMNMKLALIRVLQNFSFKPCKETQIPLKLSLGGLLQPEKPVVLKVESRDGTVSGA

As for `Cc1nc2ccc(CN(C)c3ccc(C(=O)N[C@@H](CCC(=O)O)C(=O)O)s3)cc2c(=O)[nH]1`, the Potency result in experiment [1], in experiment [2], in experiment [3] and in experiment [4] was “inactive” in each case. For the same compound, the Potency in experiment [5] is 53.1 nM (active) and 33.2 nM (active); in experiment [6], 59.6 nM (active) and 23.5 nM (active).
Turning to `Nc1ccc(S(=O)(=O)Nc2ncccn2)cc1`, the Potency result in experiment [1], in experiment [3] and in experiment [4] was “inactive” in each case. Also, in experiment [7], the compound was called inactive.
As to `CCCNC(=O)Nc1ccc(Oc2ncnc3cc(OC)c(OC)cc23)cc1Cl`, the Potency entry in experiment [1], in experiment [3] and in experiment [4] was “inactive” in each case.
Regarding `NCC(=O)Nc1ccc(-n2nc(C(F)(F)F)cc2-c2ccc3c(ccc4ccccc43)c2)cc1`, the Potency result in experiment [1] was “inactive”. The Potency in experiment [3] is 15.1 µM (active); in experiment [4], 4.77 µM (active); in experiment [5] it was 1.15 µM (active) and 1.48 µM (active); in experiment [6], 4.09 µM (active) and 2.09 µM (active).
On to `Cc1ccc(C(=O)Nc2cccc(C(F)(F)F)c2)cc1-c1ccc2nc(NCCN3CCOCC3)ncc2c1`, for which the Potency entry in experiment [1] is “inactive”. Also, the Potency is 12 µM (active) in experiment [3]; 1.69 µM (active) in experiment [4]; 1.45 µM (active) and 2.63 µM (active) in experiment [5]; 1.83 µM (active) and 4.17 µM (active) in experiment [6].
Consider `CN(C)CC(C)(C)CNc1nn2c(-c3ccccc3)nnc2cc1C1CCC1`, for which the Potency entry in experiment [1], in experiment [5] and in experiment [6] was “inactive” throughout. Also, the Potency in experiment [3] is 2.13 µM (active); in experiment [4], 8.49 µM (active).
Take `CC(C)c1nn(-c2c(Cl)cccc2Cl)c2nc(Cc3ccc(OCCO)cc3)[nH]c(=O)c12`: the Potency entry in experiment [1] and in experiment [3] was “inactive” in each case. The Potency was 5.35 µM (active) in experiment [4]; 45.9 nM (active) and 46.8 nM (active) in experiment [5]; 25.8 nM (active) and 41.7 nM (active) in experiment [6].
Consider `CNC(=O)c1c(F)cccc1Nc1nc(Nc2cc3c(cc2OC)CCN3C(=O)CN(C)C)nc2[nH]ccc12`, for which the Potency result in experiment [1] and in experiment [3] was “inactive” each time. In addition, the Potency is 0.425 µM (active) in experiment [4]; 5.15 µM (active) and 7.42 µM (active) in experiment [5]; 3.25 µM (active) and 5.9 µM (active) in experiment [6].
In the case of `COc1ccc(F)c(F)c1C(=O)c1cnc(NC2CCN(S(C)(=O)=O)CC2)nc1N`, the Potency entry in experiment [1] and in experiment [3] was “inactive” each time. Also, the Potency in experiment [4] was 10.7 µM (active) and 19 µM (active); in experiment [5] it was 325 nM (active) and 662 nM (active); in experiment [6] it was 325 nM (active) and 525 nM (active).
For `CC(=O)c1c(C)c2cnc(Nc3ccc(N4CCNCC4)cn3)nc2n(C2CCCC2)c1=O`, the Potency in experiment [1] is 5.95 µM (active); in experiment [5] it was 1.48 µM (active); in experiment [6], 1.32 µM (active). Also, the Potency entry in experiment [3] and in experiment [4] was “inactive” in each case.
Turning to `Cc1[nH]nc2ccc(-c3cncc(OC[C@@H](N)Cc4ccccc4)c3)cc12`, the Potency entry in experiment [1] was “inactive”. Further, the Potency is 0.674 µM (active) in experiment [3]; 9.52 µM (active) in experiment [4]; 325 nM (active) and 263 nM (active) in experiment [5]; 326 nM (active) and 186 nM (active) in experiment [6].
For the compound `Cc1c(CN2CCN(S(C)(=O)=O)CC2)sc2c(N3CCOCC3)nc(-c3cnc(N)nc3)nc12`, the Potency result in experiment [1] and in experiment [3] was “inactive” each time. Moreover, the Potency in experiment [4] was 10.7 µM (active); in experiment [5], 29 nM (active) and 74.2 nM (active); in experiment [6] it was 32.5 nM (active) and 118 nM (active).
Consider `C=CC(=O)Nc1cccc(Oc2nc(Nc3ccc(N4CCN(C)CC4)cc3OC)ncc2Cl)c1`, for which, in experiment [1], the Potency entry is “inactive”. Further, the Potency in experiment [3] was 23.9 µM (active); in experiment [4], 13.5 µM (active); in experiment [5], 5.15 µM (active) and 8.33 µM (active); in experiment [6], 5.15 µM (active) and 8.33 µM (active).
Take `COc1cc2nccc(Oc3ccc(NC(=O)C4(C(=O)Nc5ccc(F)cc5)CC4)cc3)c2cc1OC`: the Potency entry in experiment [1] and in experiment [3] was “inactive” in each case. The Potency is 2.68 µM (active) in experiment [4]; 3.65 µM (active) and 5.25 µM (active) in experiment [5]; 4.09 µM (active) and 4.68 µM (active) in experiment [6].
As to `c1ccc2c(CCNc3ccc(Nc4ccncc4)cc3)c[nH]c2c1`, the Potency result in experiment [1] was “inactive”. Further, the Potency in experiment [3] was 0.477 µM (active); in experiment [4], 2.68 µM (active); in experiment [5] it was 728 nM (active) and 332 nM (active); in experiment [6], 578 nM (active) and 296 nM (active).
On to `O=C(Nc1cn[nH]c1-c1nc2ccc(CN3CCOCC3)cc2[nH]1)NC1CC1`, for which the Potency result in experiment [1], in experiment [3] and in experiment [4] was “inactive” in each case. Further, the Potency in experiment [5] is 325 nM (active) and 366 nM (active) and 166 nM (active); in experiment [6], 64.9 nM (active) and 58 nM (active) and 59 nM (active).
